# Source: PubChem BioAssay (NCATS)
# Values joined by “and” are separate entries in the source; they are usually repeats but may differ in a detail not shown here. Equal entries are not always repeated. Inconclusive results are not listed. Entries that show only a call come without a potency. Where a structure was tested more than once in an assay, its records may differ in their call. Unmarked numbers belong to inactive results. Active and inactive are the calls of the source. Calls come from the whole dose curve; as a rule, active = well fitted inhibition curve with a large enough effect; inconclusive = small, poorly fitted or top-dose-only effect; inactive = flat fitted curve, though single readings scatter.
# Key:
# [1] = system: KB-3-1; test: Cytotoxic Profiling of Annotated Libraries Using Quantitative High-Throughput Screening (AID 1296008); conditions: Five cell lines viability, CellTiter-Glo ATP luminescence, 48-72 h; max response: stronger effect = lower value; note: potency is the fitted concentration of half-maximal effect
# Outline: (§1)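 Cytotoxicity was measured as CellTiter-Glo ATP luminescence, read after 10 min at room temperature. Compound treatment of the cells lasted 48 or 72 hr at 37 degrees Celsius in a qHTS format.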
# [2] = system: NIH3T3; test: as above; conditions: Five cell lines viability, CellTiter-Glo ATP luminescence, 48-72 h; max response: stronger effect = lower value
# Outline: as §1
# [3] = system: HACAT; test: qHTS assay to identify novel small-molecules to repurpose for Merkel cell carcinoma treatment (AID 1296009); conditions: MCC and control cell lines, CellTiter-Glo viability, 72 h
# Outline: (§2)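 Cell viability, measured as CellTiter-Glo luminescence, was normalized between DMSO and no-cell wells. The cells had been exposed to 8- or 11-point compound dilutions for 72 hr at 37 degree celsius.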
# [4] = system: HEK293T; test: as above; conditions: MCC and control cell lines, CellTiter-Glo viability, 72 h; at 44.8 µM (top of the series) unless noted
# Outline: as §2
# [5] = system: MCC-13; test: as above; conditions: MCC and control cell lines, CellTiter-Glo viability, 72 h; series mostly up to 46 µM
# Outline: as §2
# [6] = system: MCC-26; test: as above; conditions: MCC and control cell lines, CellTiter-Glo viability, 72 h; series mostly up to 46 µM
# Outline: as §2
# [7] = system: MKL-1; test: as above; conditions: MCC and control cell lines, CellTiter-Glo viability, 72 h; series mostly up to 46 µM
# Outline: as §2
# [8] = system: MKL-2; test: as above; conditions: MCC and control cell lines, CellTiter-Glo viability, 72 h; series mostly up to 46 µM
# Outline: as §2
# [9] = system: NIH3T3; test: as above; conditions: MCC and control cell lines, CellTiter-Glo viability, 72 h; at 44.8 µM (top of the series) unless noted
# Outline: as §2
# [10] = system: UISO; test: as above; conditions: MCC and control cell lines, CellTiter-Glo viability, 72 h; series mostly up to 46 µM
# Outline: as §2
# [11] = at 44.8 µM (top of the series) unless noted
# Note: nearly all actives have a fitted effect of over 60% in size.
smiles,measurement,setting,value
CCCCCCCCCCCCOS(=O)(=O)O,max response,[1],16.2%
same,outcome,[2],inactive
same,outcome,[3]; [11],inactive
same,outcome,[4],inactive
same,Potency,[5],inactive
same,Potency,[6],inactive
same,Potency,[7],inactive
same,Potency,[8],inactive
same,outcome,[9],inactive
same,Potency,[10],inactive
Cc1c(Cl)cccc1Nc1ccccc1C(=O)O,max response,[1],-2.57%
same,outcome,[2],inactive
same,outcome,[3]; [11],inactive
same,outcome,[4],inactive
same,Potency,[5],inactive
same,Potency,[6],inactive
same,Potency,[7],inactive
same,Potency,[8],inactive
same,outcome,[9],inactive
same,Potency,[10],inactive
C/C(=C(\CCOP(=O)(O)O)SC(=O)c1ccccc1)N(C=O)Cc1cnc(C)nc1N,max response,[1],9.44%
same,outcome,[2],inactive
same,outcome,[3]; [11],inactive [at 4.96 µM]
same,outcome,[4],inactive [at 4.96 µM]
same,"activity change, negative = cytotoxicity",[5],-6.17% [at 4.84 µM]
same,"activity change, negative = cytotoxicity",[6],20.3% [at 4.84 µM]
same,"activity change, negative = cytotoxicity",[7],2.11% [at 4.84 µM]
same,"activity change, negative = cytotoxicity",[8],12.5% [at 4.84 µM]
same,outcome,[9],inactive [at 4.96 µM]
same,"activity change, negative = cytotoxicity",[10],22.4% [at 4.84 µM]
Cn1c(=O)c2c(ncn2CC2OCCO2)n(C)c1=O,max response,[1],6.93% and 8.78%
same,max response,[2],0.911%
same,outcome,[2],inactive
same,outcome,[3]; [11],inactive
same,outcome,[4],inactive
same,Potency,[5],inactive
same,Potency,[6],inactive
same,Potency,[7],inactive
same,Potency,[8],inactive
same,outcome,[9],inactive
same,Potency,[10],inactive
COc1ccc2[nH]c(S(=O)Cc3ncc(C)c(OC)c3C)nc2n1 (stereo not drawn),max response,[1],2.51%
same,outcome,[1],inactive
same,max response,[2],3.86%
same,outcome,[2],inactive
same,outcome,[3]; [11],inactive
same,outcome,[4],inactive
same,Potency,[5],inactive
same,Potency,[6],inactive
same,Potency,[7],inactive
same,Potency,[8],inactive
same,outcome,[9],inactive
same,Potency,[10],inactive
Nc1ccc(S(=O)(=O)Nc2nccs2)cc1,max response,[1],-16.1%
same,outcome,[1],inactive
same,max response,[2],0.16% and -3.65%
same,Potency,[5],inactive
same,Potency,[6],inactive
same,Potency,[7],inactive
same,Potency,[8],inactive
same,Potency,[10],inactive
Oc1cccc(O)c1,max response,[1],-21.4%
same,outcome,[2],inactive
same,outcome,[3]; [11],inactive
same,outcome,[4],inactive
same,Potency,[5],inactive
same,Potency,[6],inactive
same,Potency,[7],inactive
same,Potency,[8],inactive
same,outcome,[9],inactive
same,Potency,[10],inactive
O=C1O[C@H]([C@@H](O)CO)C(O)=C1O,max response,[1],-6.89% and 6.42%
same,outcome,[2],inactive
same,outcome,[3]; [11],inactive
same,outcome,[4],inactive
same,Potency,[5],inactive
same,Potency,[6],inactive
same,Potency,[7],inactive
same,Potency,[8],inactive
same,outcome,[9],inactive
same,Potency,[10],inactive
C[C@@H]1C[C@H]2[C@@H]3C[C@H](F)C4=CC(=O)C=C[C@]4(C)[C@@]3(F)[C@@H](O)C[C@]2(C)[C@@]1(O)C(=O)CO,max response,[1],18.2%
same,outcome,[1],inactive
same,max response,[2],-2.74% and -3.01%
same,outcome,[4],inactive
same,Potency,[5],inactive
same,Potency,[6],inactive
same,Potency,[7],inactive
same,Potency,[8],inactive
same,Potency,[10],inactive
CCN(CC)CCNC(C(=O)OCCC(C)C)c1ccccc1 (stereo not drawn),max response,[1],11.9%
same,outcome,[2],inactive
same,outcome,[3]; [11],inactive
same,outcome,[4],inactive
same,Potency,[5],inactive
same,Potency,[6],inactive
same,Potency,[7],inactive
same,Potency,[8],inactive
same,outcome,[9],inactive
same,Potency,[10],inactive
Cc1cc(N)c2ccccc2[n+]1CCCCCCCCCC[n+]1c(C)cc(N)c2ccccc21,Potency,[1],9.2 µM (active)
same,max response,[1],-23.8%
same,max response,[2],-20.7%
Nc1nc2c(ncn2CCC(CO)CO)c(=O)[nH]1,max response,[1],13.5% and 1.71%
same,max response,[2],1.75%
same,outcome,[2],inactive
same,outcome,[3]; [11],inactive
same,Potency,[5],inactive
same,Potency,[6],inactive
same,Potency,[7],inactive
same,Potency,[8],inactive
same,outcome,[9],inactive
same,Potency,[10],inactive
O=C(O)c1ccccn1,max response,[1],-2.2%
same,outcome,[2],inactive
same,outcome,[3]; [11],inactive
same,outcome,[4],inactive
same,Potency,[5],inactive
same,Potency,[6],inactive
same,Potency,[7],inactive
same,Potency,[8],inactive
same,outcome,[9],inactive
same,Potency,[10],inactive
CC(C)(O)c1ccccc1CC[C@@H](SCC1(CC(=O)O)CC1)c1cccc(/C=C/c2ccc3ccc(Cl)cc3n2)c1,max response,[1],-11.2% and 6.98%
same,max response,[2],-22.4%
same,outcome,[2],inactive
same,outcome,[3]; [11],inactive
same,Potency,[5],inactive
same,Potency,[6],inactive
same,Potency,[7],inactive
same,Potency,[8],inactive
same,outcome,[9],inactive
same,Potency,[10],inactive
C[C@@H]1CN(c2c(F)c(F)c3c(=O)c(C(=O)O)cn(C4CC4)c3c2F)C[C@H](C)N1,max response,[1],-12.7%
same,outcome,[1],inactive
same,max response,[2],-2.2% and -0.725%
same,outcome,[3]; at 9.27 µM (top of the series),inactive
same,outcome,[3]; at 17.4 µM (top of the series),inactive
same,Potency,[5],inactive
same,Potency,[6],inactive
same,Potency,[7],inactive
same,Potency,[8],inactive
same,Potency,[10],inactive
CCN(CC)CCNC(=O)c1cc(Cl)c(N)cc1OC,max response,[1],7.45%
same,outcome,[1],inactive
same,max response,[2],-2.52%
same,outcome,[2],inactive
same,outcome,[3]; [11],inactive
same,outcome,[4],inactive
same,Potency,[5],inactive
same,Potency,[6],inactive
same,Potency,[7],inactive
same,Potency,[8],inactive
same,outcome,[9],inactive
same,Potency,[10],inactive
Cc1cc(C(C#N)c2ccc(Cl)cc2)c(Cl)cc1NC(=O)c1cc(I)cc(I)c1O (stereo not drawn),outcome,[1],inactive
same,max response,[2],-5.52%
same,outcome,[2],inactive
same,outcome,[3]; [11],inactive
same,Potency,[5],inactive
same,Potency,[6],inactive
same,Potency,[7],inactive
same,Potency,[8],inactive
same,outcome,[9],inactive
CC(C)(C(=O)O)c1ccc(C(O)CCCN2CCC(C(O)(c3ccccc3)c3ccccc3)CC2)cc1 (stereo not drawn),max response,[1],-2.58% and -5.29%
same,outcome,[2],inactive
same,outcome,[3]; [11],inactive
same,outcome,[4],inactive
same,Potency,[5],inactive
same,Potency,[6],inactive
same,Potency,[7],inactive
same,Potency,[8],inactive
same,outcome,[9],inactive
same,Potency,[10],inactive
CCOc1nc2cccc(C(=O)O)c2n1Cc1ccc(-c2ccccc2-c2nn[nH]n2)cc1,max response,[1],-0.374% and 6.58%
same,max response,[2],4.21%
same,outcome,[2],inactive
same,Potency,[5],inactive
same,Potency,[6],inactive
same,Potency,[7],inactive
same,Potency,[8],inactive
same,outcome,[9],inactive
same,Potency,[10],inactive
c1ccc(CN(CC2=NCCN2)c2ccccc2)cc1,max response,[1],-11.4% and 8.49%
same,max response,[2],2.96%
same,outcome,[2],inactive
same,outcome,[3]; [11],inactive
same,Potency,[5],inactive
same,Potency,[6],inactive
same,Potency,[7],inactive
same,Potency,[8],inactive
same,outcome,[9],inactive
same,Potency,[10],inactive
